Test results: PubChem BioAssay (NCI)
This is part of a sample that, as a whole, favours compounds with a hit. Of some 83,000 tested, about 20% had one in any assay.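 How to read the values: 0–100, growth inhibition (40 = 60% inhibited); 0, no net growth; -100 to 0, cell death (-40 = 40% of starting cells died; -100 = all dead).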 The source made the active and inactive calls. Rule for the calls: active = growth percent below 10; inactive = the rest.

Key:
Assay in all cases: NCI-60 one-dose screen, 48 h (100 = growth as untreated, 0 = no growth, -100 = all killed)
Conditions in all cases: 10 µM unless noted
SK-MEL-2 melanoma = test system: SK-MEL-2 melanoma
EKVX NSCLC = test system: EKVX NSCLC
SN12C renal = test system: SN12C renal
UO-31 renal = test system: UO-31 renal
TK-10 renal = test system: TK-10 renal
ACHN renal = test system: ACHN renal
CAKI-1 renal = test system: CAKI-1 renal
A498 renal = test system: A498 renal
CCRF-CEM leukemia = test system: CCRF-CEM leukemia
MOLT-4 leukemia = test system: MOLT-4 leukemia

Measured: growth

COc1cc(/C=C/C(=O)N2CCN(C(=O)c3cc(OC)c(OC)c(OC)c3)CC2)ccc1OCCCN1C(=O)c2cccc3cccc(c23)C1=O
inactive: SK-MEL-2 melanoma 49.3% | EKVX NSCLC 114% | SN12C renal 93.7% | UO-31 renal 42.1% | TK-10 renal 97.5% | ACHN renal 80.7% | CAKI-1 renal 72.9% | A498 renal 62.2% | CCRF-CEM leukemia 27.1% | MOLT-4 leukemia 49.6%

CS(=O)c1cccc(-c2ccc3nc(N)n(-c4ccc(C(F)(F)F)cc4)c(=O)c3c2)c1 (stereo not given)
inactive: SK-MEL-2 melanoma 98.2% | EKVX NSCLC 108% | SN12C renal 96.3% | UO-31 renal 75.8% | TK-10 renal 94.7% | ACHN renal 105% | CAKI-1 renal 96.3% | A498 renal 107% | CCRF-CEM leukemia 99.7%

CC(C)(C)CC(C)(C)Nc1c(-c2ccncc2)nc2cnccn12
inactive: SK-MEL-2 melanoma 106% | EKVX NSCLC 93.1% | SN12C renal 102% | UO-31 renal 86.7% | TK-10 renal 99.2% | ACHN renal 87.7% | CAKI-1 renal 80.6% | A498 renal 90.9% | CCRF-CEM leukemia 91.6% | MOLT-4 leukemia 94.1%

CC(C)=C[C@@H]1c2c(c3ccccc3n(C)c2=O)O[C@H]2c3c(c4ccccc4n(C)c3=O)OC(C)(C)[C@@H]12
inactive: SK-MEL-2 melanoma 66.4% | EKVX NSCLC 90.9% | SN12C renal 115% | UO-31 renal 63.1% | TK-10 renal 123% | ACHN renal 70.4% | CAKI-1 renal 87.7% | A498 renal 102% | CCRF-CEM leukemia 46.6% | MOLT-4 leukemia 39.5%

COC(=O)[C@]12CC[C@@H](C)[C@H](C)[C@@H]1C1=CC[C@@H]3[C@@]4(C)C(C=O)=C[C@@](C)(COC(C)=O)[C@@H]4[C@H](O)C[C@@]3(C)[C@]1(C)CC2
active: SK-MEL-2 melanoma -25.4% | SN12C renal -19.3% | UO-31 renal -26.2% | TK-10 renal -8.86% | ACHN renal -54.3% | CAKI-1 renal 1.42% | CCRF-CEM leukemia 1.74%
inactive: EKVX NSCLC 20% | A498 renal 28.3%

Nc1n[nH]c2cc(F)c([C@@H]3Nc4c(F)cc5[nH]ncc5c4[C@H]4C5CCC(C5)[C@@H]34)cc12 (stereo not given in full)
active: CAKI-1 renal 6.94% | A498 renal -38.9%
inactive: SK-MEL-2 melanoma 43.5% | EKVX NSCLC 63.2% | SN12C renal 17.3% | UO-31 renal 36.5% | TK-10 renal 76.3% | ACHN renal 24.4% | CCRF-CEM leukemia 17.8% | MOLT-4 leukemia 14.8%

O=C(Nc1ccccc1)Nc1cccc(Oc2nnc(Cl)c3ccccc23)c1
active: SK-MEL-2 melanoma 9.53%
inactive: EKVX NSCLC 30% | SN12C renal 53.7% | UO-31 renal 34.9% | TK-10 renal 25.3% | ACHN renal 33.9% | CAKI-1 renal 84.4% | A498 renal 49.2% | CCRF-CEM leukemia 47.6%

C[n+]1cc2c3c(ccc2c2ccc4cc5c(cc4c21)OCO5)OCO3
inactive: CCRF-CEM leukemia 11.8%
active: SK-MEL-2 melanoma -77.4% | EKVX NSCLC -74% | SN12C renal -53.4% | UO-31 renal -94.6% | TK-10 renal -95.4% | ACHN renal -92.2% | CAKI-1 renal -29.9% | A498 renal -64.1%

O=C(Nc1ccc(Cl)cc1)Nc1ccc(Cl)c(C(F)(F)F)c1
inactive: UO-31 renal 18.5% | TK-10 renal 18.1%
active: SK-MEL-2 melanoma 3.63% | EKVX NSCLC -3.9% | SN12C renal 6.93% | ACHN renal 0.165% | CAKI-1 renal 8.5% | A498 renal -7.36% | CCRF-CEM leukemia -27.6% | MOLT-4 leukemia -9.08%

CC(C)(C)C(CCc1ccc(Cl)cc1)N1CCN(C2CCCCC2)CC1 (stereo not given)
inactive: SK-MEL-2 melanoma 72.9% | EKVX NSCLC 70.1% | SN12C renal 45.7% | UO-31 renal 32.6% | TK-10 renal 96.2% | ACHN renal 51.3% | CAKI-1 renal 35.8% | A498 renal 78% | CCRF-CEM leukemia 25.9%

COc1ccc(C2C(c3nn[nH]n3)=C(N)Oc3c2ccc2ccccc32)cc1 (stereo not given)
inactive: SK-MEL-2 melanoma 61.5% | EKVX NSCLC 83.4% | SN12C renal 64.9% | UO-31 renal 45.1% | TK-10 renal 43.8% | ACHN renal 68.6% | CAKI-1 renal 34.3% | A498 renal 26.5% | CCRF-CEM leukemia 75.3% | MOLT-4 leukemia 52.6%

Cn1c(=O)c2c(nc(Cl)n2CCl)n(C)c1=O
inactive: SK-MEL-2 melanoma 89.9% | EKVX NSCLC 112% | SN12C renal 106% | UO-31 renal 93.4% | TK-10 renal 95.6% | ACHN renal 104% | CAKI-1 renal 98.5% | A498 renal 118% | CCRF-CEM leukemia 84.9% | MOLT-4 leukemia 99.7%

Cc1cc(NCc2cc(Nc3ccnc4cc(Cl)ccc34)ccc2F)nc(N2CCSCC2)n1
active: UO-31 renal -10.2% | TK-10 renal -58.3% | ACHN renal -81.4% | CCRF-CEM leukemia -10.4%
inactive: SK-MEL-2 melanoma 47.6% | EKVX NSCLC 58.7% | SN12C renal 34.9% | CAKI-1 renal 60.9% | A498 renal 45%

O=C1/C(=C/c2ccc(F)cc2)C=C(c2ccccc2)N1CCc1ccccc1
inactive: SK-MEL-2 melanoma 55.5% | EKVX NSCLC 56.9% | SN12C renal 58.3% | UO-31 renal 51% | TK-10 renal 62.4% | ACHN renal 38.6% | CAKI-1 renal 76% | A498 renal 81.3% | CCRF-CEM leukemia 95%

O=C(Nc1cccc(Oc2nnc(Cl)c3ccccc23)c1)Nc1ccc(Cl)c(C(F)(F)F)c1
active: SK-MEL-2 melanoma -72.1% | EKVX NSCLC -6.74% | SN12C renal -71.9% | UO-31 renal -28.4% | TK-10 renal -51.5% | ACHN renal -8.47% | A498 renal -82.7% | CCRF-CEM leukemia -5.44%
inactive: CAKI-1 renal 11.7%

COc1ccc(S(=O)(=O)NCCNc2nccc(-c3c(-c4cccc(F)c4)nc4sccn34)n2)cc1
inactive: SK-MEL-2 melanoma 58.1% | EKVX NSCLC 39.7% | SN12C renal 30.7% | UO-31 renal 20.3% | TK-10 renal 55.8% | ACHN renal 15.8% | CAKI-1 renal 28.2% | A498 renal 43.1% | CCRF-CEM leukemia 32.3% | MOLT-4 leukemia 33.9%

COC(=O)[C@]12CC[C@@H](C)[C@H](C)[C@@H]1C1=CC[C@@H]3[C@@]4(C)C(C=O)=C[C@@](C)(COS(C)(=O)=O)[C@@H]4C(=O)C[C@@]3(C)[C@]1(C)CC2
inactive: SK-MEL-2 melanoma 66.9% | EKVX NSCLC 53.2% | SN12C renal 36.2% | UO-31 renal 34.2% | TK-10 renal 54.2% | ACHN renal 17.8% | CAKI-1 renal 53.3% | A498 renal 98.2% | CCRF-CEM leukemia 30.9%

COc1cc(-c2nn(-c3ccccc3)cc2-c2ccnc(NCCNS(=O)(=O)c3ccc(Cl)cc3)n2)ccc1Cl
inactive: SK-MEL-2 melanoma 61.2% | EKVX NSCLC 37% | SN12C renal 26.8% | UO-31 renal 21.2% | TK-10 renal 43% | ACHN renal 15.4% | CAKI-1 renal 28.9% | A498 renal 32% | CCRF-CEM leukemia 35.8%

Cc1cc(NCc2cc(Nc3ccnc4cc(Cl)ccc34)ccc2F)nc(N2CCCC2)n1
active: UO-31 renal -50.9% | TK-10 renal -35.8% | ACHN renal -69.2% | CCRF-CEM leukemia -22.5%
inactive: SK-MEL-2 melanoma 93.5% | EKVX NSCLC 17.3% | SN12C renal 35.8% | CAKI-1 renal 71.5% | A498 renal 59.2%

O=c1c2cc(F)ccc2sc2c(Nc3cccnc3)nc3ccccc3c12
active: MOLT-4 leukemia 4.56%
inactive: SK-MEL-2 melanoma 109% | EKVX NSCLC 83.2% | SN12C renal 93.4% | UO-31 renal 79.7% | TK-10 renal 96.3% | ACHN renal 73.5% | CAKI-1 renal 69.1% | A498 renal 79.5% | CCRF-CEM leukemia 28.2%

COC(=O)[C@]12CC[C@@H](C)[C@H](C)[C@@H]1C1=CC[C@@H]3[C@@]4(C)C(C=O)=C[C@@](C)(COC(C)=O)C4=CC[C@@]3(C)[C@]1(C)CC2
inactive: EKVX NSCLC 12.7% | CAKI-1 renal 13.7% | A498 renal 14.6%
active: SK-MEL-2 melanoma -45.1% | SN12C renal 9.9% | UO-31 renal -9.5% | TK-10 renal -8.72% | ACHN renal -16% | CCRF-CEM leukemia -14.7%

CNC(=O)c1cc(Oc2ccc3nc(Nc4ccc(Cl)c(C(F)(F)F)c4)ccc3c2)ccn1
inactive: SK-MEL-2 melanoma 75.9% | EKVX NSCLC 62.6% | SN12C renal 71.1% | UO-31 renal 57.8% | TK-10 renal 54.5% | ACHN renal 49.4% | CAKI-1 renal 92.7% | A498 renal 61.8% | CCRF-CEM leukemia 42.2%

CCN1C(=O)N(CC)C2C1NN=c1s/c(=C\c3cccs3)c(=O)n12 (stereo not given)
active: TK-10 renal 5.35% | A498 renal -12.4%
inactive: SK-MEL-2 melanoma 42% | EKVX NSCLC 60.6% | SN12C renal 29.7% | UO-31 renal 50.2% | ACHN renal 42.2% | CAKI-1 renal 35.4% | CCRF-CEM leukemia 26.6%

O=S(=O)(NCCCNc1cc(-c2c(-c3cccc(O)c3)nc3sccn23)ccn1)c1cccc(Cl)c1
inactive: SK-MEL-2 melanoma 63.7% | EKVX NSCLC 58.6% | SN12C renal 27% | UO-31 renal 31.5% | TK-10 renal 94.4% | ACHN renal 41.6% | CAKI-1 renal 43% | A498 renal 80.4% | CCRF-CEM leukemia 22.8% | MOLT-4 leukemia 15.2%

Cc1cc(NCc2cc(Nc3ccnc4cc(Cl)ccc34)ccc2F)nc(N2CCOCC2)n1
inactive: SK-MEL-2 melanoma 84.6% | EKVX NSCLC 54.3% | SN12C renal 31.4% | CAKI-1 renal 60.3% | A498 renal 51.7%
active: UO-31 renal -47.8% | TK-10 renal -10.4% | ACHN renal -79.5% | CCRF-CEM leukemia 1.04%

CC(C)C(=O)Nc1n[nH]c2cc(-c3cccc(NS(=O)(=O)C4CC4)c3)ccc12
inactive: SK-MEL-2 melanoma 78% | EKVX NSCLC 71.7% | SN12C renal 77.7% | UO-31 renal 56.7% | TK-10 renal 94.9% | ACHN renal 70% | CAKI-1 renal 71.2% | A498 renal 100% | CCRF-CEM leukemia 72.4% | MOLT-4 leukemia 57.8%

COc1ccc(-c2c(N)n[nH]c2-c2ccc(Cl)cc2O)cc1OC
inactive: SK-MEL-2 melanoma 78.7% | EKVX NSCLC 109% | SN12C renal 52.4% | UO-31 renal 74% | TK-10 renal 102% | ACHN renal 96.1% | CAKI-1 renal 90.5% | A498 renal 86.6% | CCRF-CEM leukemia 69.1% | MOLT-4 leukemia 107%
